Compound activity deposited in PubChem by several laboratories.
An excerpt weighted towards active compounds, which were near 3.9% of everything screened.
ALR H2O2 inh: inhibitors of human sulfhydryl oxidase ALR; P55789; purified ALR, DTT oxidation, H2O2 HRP-luminol luminescence; inhibition, % (no concentration beside the values); 3.8% of 290,000 active; AID 485317;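 active means mean replicate inhibition above about 79%, with every replicate also reaching it, limit read from the data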
UBC9 SUMO inh: SUMOylation inhibition; P63279; HTRF SUMOylation assay, SAE1/SAE2 + UBC9, in vitro; 0.36% of 290,000 active; inhibition, % at 35 µM; in the data active means inhibition above about 50%, passing the limit was not always enough
NTR1 agonist: agonists of human neurotensin receptor NTR1; P30989; NTR1-U2OS beta-arrestin-GFP spot imaging, agonist mode; 0.17% of 330,000 active; activation, % at 20 µM;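 active means activation at or above 40% of the spot to cytoplasm intensity ratio, with at least 20 cells analyzed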;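 further: 0% = DMSO without peptide and 100% = 100 nM NTR1 peptide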
Target sequence (P30989 whole entry, looked up): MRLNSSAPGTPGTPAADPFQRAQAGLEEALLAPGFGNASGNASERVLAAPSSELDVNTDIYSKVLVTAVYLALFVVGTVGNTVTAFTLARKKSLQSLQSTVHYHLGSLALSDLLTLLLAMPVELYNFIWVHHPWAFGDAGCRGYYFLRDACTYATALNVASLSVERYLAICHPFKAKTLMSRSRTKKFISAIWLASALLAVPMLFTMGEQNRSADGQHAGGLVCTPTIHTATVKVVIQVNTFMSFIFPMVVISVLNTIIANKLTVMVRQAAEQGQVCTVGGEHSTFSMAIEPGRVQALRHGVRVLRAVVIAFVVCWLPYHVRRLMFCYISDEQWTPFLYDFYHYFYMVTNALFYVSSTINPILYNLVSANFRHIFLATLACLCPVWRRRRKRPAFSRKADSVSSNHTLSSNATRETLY
Cardio protect: protects H9c2 cardiomyocytes from peroxide injury; AID 588492; 0.63% of 360,000 active; protection from H2O2 cell death, % at 20 µM; H2O2 injury protection, ATPLite, 2 h;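 active means compounds giving at least 50% protection of heart cells from peroxide-induced death in the single-dose screen, raw or plate-pattern-corrected value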;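 further: 0% = DMSO wells with peroxide and 100% = DMSO wells without peroxide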
The depositor's hits bear a star; nt = not tested or not shown.

SMILES	ALR H2O2 inh	UBC9 SUMO inh	NTR1 agonist	Cardio protect
COc1ccc(C(=O)/C=C/c2ccccc2F)c(OC(=O)c2ccc([N+](=O)[O-])cc2)c1	21	16	1	-8
O=C(Nc1ccc2nc(-c3ccco3)c(-c3ccco3)nc2c1)N1CCN(c2ccccn2)CC1	nt	69	0	117*
O=C(CSc1nnc(-c2ccc(F)cc2)c2ccccc12)Nc1ccccc1	99*	-13	1	4
CC(C)c1ccc(NC2CCCN(C(=O)c3cccs3)C2)cc1 (stereo not given)	99*	-13	2	-5
Cc1cc2c(cc(C(=O)O)n2C)s1	79*	-4	1	10
CCn1c(SCC(=O)N2c3ccccc3CCc3ccccc32)nc2c1c(=O)n(C)c(=O)n2C	4	nt	2	32
Oc1ccc(Cl)cc1-c1cc(-c2ccccc2Cl)[nH]n1	-7	6	26	-20
COc1cccc(-c2csc(NNC(=O)c3cccs3)n2)c1	96*	-7	-1	-1
CCOc1ccc(Cc2n[nH]c(=S)n2Cc2ccccc2)cc1	95*	-1	0	-3
CC(=O)Nc1ccc(S(=O)(=O)NCCC(=O)OCc2nc(N)nc(Nc3ccccc3C)n2)cc1	-3	nt	1	6
CCC(=O)Nc1ccc(SC#N)cc1C	98*	9	4	0
O=C(O)c1cc(NCc2ccccc2)ccc1N1CCOCC1	49	22	1	-2
COc1ccc2[nH]c(=O)c(CN(Cc3cccs3)S(=O)(=O)c3cccc4nsnc34)cc2c1	nt	-13	10	73*
CC(=O)c1ccc(NC(=O)Cc2cccs2)cc1	-7	7	1	-3
O=C1CSC(c2cccc([N+](=O)[O-])c2)N1c1ccc(O)cc1 (stereo not given)	-1	-3	0	3
CC1(C)CC2CC(C)(CN2C(=O)COC(=O)Cn2[nH]c(=O)c3ccccc3c2=O)C1 (stereo not given)	-12	6	-1	52*
O=C(c1ccco1)N1CCN(c2ccc([N+](=O)[O-])cn2)CC1	nt	16	0	-2
CCN(CC)C(=O)[C@H]1CC(CC(=O)NCCc2ccccn2)C(=O)N2CCc3c([nH]c4ccc(OC)cc34)[C@]12C (stereo not given in full)	nt	nt	-1	10
CC1CCN(CCCNC(=O)c2ccc3c(Cl)c4c(nc3c2)CCCC4)CC1	90*	21	7	-2
CCCCCCC(=O)O	nt	nt	2	0
CC(=O)c1cccc(Nc2nc3ccccc3n3cnnc23)c1	-4	27	5	67*
COCCCNC(=O)c1ccc(C2SCC(=O)N2Cc2ccco2)cc1 (stereo not given)	9	14	2	4
Cc1ccc(-c2nc(CS(=O)CC(=O)NCc3ccccn3)c(C)o2)cc1 (stereo not given)	100*	17	0	-3
COc1ccc(S(=O)(=O)N(C)CC(=O)N2CCN(c3ccccc3)CC2)cc1	62	-12	0	-1
CCOc1ccc(NC(=O)CN(C)C(=O)c2ccc(OCc3ccccc3)c(OC)c2)cc1OCC	-13	nt	0	-1
SMILES	ALR H2O2 inh	UBC9 SUMO inh	NTR1 agonist	Cardio protect
O=C(NCC(c1ccco1)N1CCc2ccccc21)c1ccccc1Cl (stereo not given)	98*	nt	3	-2
Cc1oc(-c2ccc(Cl)cc2)nc1CS(=O)CC(=O)NCCCN1CCOCC1 (stereo not given)	99*	-8	0	-4
Oc1cccc(Nc2nc(-c3ccccc3Cl)nc3ccccc23)c1	88*	2	8	13
CCN(CC(=O)NC1CC1)S(=O)(=O)c1ccc(C)cc1	-8	-2	0	3
CN(CCCNC(=O)c1cccc(N2CCCC2=O)c1)c1ccccc1	98*	-23	-1	-3
CCOC(=O)c1ccc2ncc(C(=O)OCC)c(Nc3ccc(N4CCOCC4)cc3)c2c1	6	13	23	33
CCc1nc(SCC(=O)c2ccccc2)c2ccccc2n1	99*	13	7	16
Cc1cc2nc(-c3ccccc3)c(Cc3cccc(F)c3)n2c(C)c1Br	nt	nt	nt	0
Cc1c(N(C(=O)CNC(=O)c2ccccc2)C2(C(=O)NC3CCCC3)CCCCC2)c(=O)n(-c2ccccc2)n1C	nt	-7	-1	-4
CN(C)c1ccc(NC(=O)COC(=O)CNC(=O)c2cccs2)cc1	96*	nt	-1	9
Cc1cccc(C(=O)N/C(=C/c2ccco2)C(=O)N2CCCCCC2)c1	64	11	-1	4
O=C(Nc1ccc(F)cc1)C1CCCN(S(=O)(=O)c2cccc3cccnc23)C1 (stereo not given)	nt	14	5	-8
COc1cc(/C=c2\sc3n(c2=O)CCCN=3)ccc1O	99*	-3	0	6
